Screens (PubChem)
DT40 TDP1 CPT = qHTS for Inhibitors of human tyrosyl-DNA phosphodiesterase 1 (TDP1): qHTS in cells in presence of CPT; Potency, µM (doses to about 46.2 µM), for inactives: at the top dose activity change, negative = growth inhibition, usual class: inhibitors; 420,000 tested, 12% active; chicken DT40 Tdp1-/-;hTDP1 cells + 20 nM CPT, ATP luminescence, 48 h; also: potency is read from the fitted curve at half-maximal effect; % is scaled to controls: 0 for no effect and ±100 for the full control effect; nearly all actives have a fitted effect of over 55% in size
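Chicken DT40 Tdp1-/- cells stably complemented with human TDP1 were seeded at 400 cells/well in medium containing 20 nM camptothecin, exposed to pin-transferred compounds, and grown at 37 °C for at least 48 hr. Viability was read as ATP luminescence.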
IL1B secr inh = qHTS for Inhibitors of Inflammasome Signaling: IL-1-beta AlphaLISA Primary Screen; THP-1 LPS/ATP IL-1B secretion, AlphaLISA, 16 h; active compounds read low; activity change, % at 57.5 µM; 360,000 tested, 4.7% active; AID 743279, 2014; in the data active = activity change below about -50%; inconclusive = mostly about -30% to -49%; also: % is scaled to controls: 0 for no effect and ±100 for the full control effect
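THP-1 cells pretreated 1 hr with compounds (up to 57.5 uM final), then stimulated with LPS (250 ng/mL final) plus ATP (1.25 mM final); secreted IL-1B measured by AlphaLISA after 16 hr, decreased signal indicating inhibition.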
HepG2 tox = qHTS for Inhibitors of TGF-b: Cytotox Counterscreen | HepG2 CAGA-GFP viability, ATP luminescence, 18 h | Potency, µM (series often up to 46.1 µM), for inactives: top-dose activity change, negative = cytotoxicity, actives largely listed as cytotoxic | 410,000 tested, 0.76% active; also: potency is read from the fitted curve at half-maximal effect
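CellTiter-Glo luminescence gave cytotoxicity after 18 hours at 37 degrees C. The cells were HepG2 CAGA-GFP in 1% FBS DMEM, stimulated with 500 pg/mL TGF-beta after compound addition. %Activity was normalised to no-cell wells (complete cell-killing) and DMSO (no toxicity), and curves were fitted and classified.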
TDP1 inh = qHTS Assay for Inhibitors of Tyrosyl-DNA Phosphodiesterase (TDP1) | Tyrosyl-DNA phosphodiesterase 1 (Homo sapiens), Q9NUW8 | recombinant TDP1, AlphaScreen DNA substrate cleavage | Potency, µM (titrated, usually from 130 µM), without a hit: at the highest dose activity change, negative = inhibition, actives largely listed as inhibitors | 350,000 tested, 0.28% active | AID 485290, 2010; also: potency is read from the fitted curve at half-maximal effect; % is scaled to controls: 0 for no effect and ±100 for the full control effect; nearly all actives have a fitted effect of over 40% in size
Target sequence (Q9NUW8 whole entry, looked up): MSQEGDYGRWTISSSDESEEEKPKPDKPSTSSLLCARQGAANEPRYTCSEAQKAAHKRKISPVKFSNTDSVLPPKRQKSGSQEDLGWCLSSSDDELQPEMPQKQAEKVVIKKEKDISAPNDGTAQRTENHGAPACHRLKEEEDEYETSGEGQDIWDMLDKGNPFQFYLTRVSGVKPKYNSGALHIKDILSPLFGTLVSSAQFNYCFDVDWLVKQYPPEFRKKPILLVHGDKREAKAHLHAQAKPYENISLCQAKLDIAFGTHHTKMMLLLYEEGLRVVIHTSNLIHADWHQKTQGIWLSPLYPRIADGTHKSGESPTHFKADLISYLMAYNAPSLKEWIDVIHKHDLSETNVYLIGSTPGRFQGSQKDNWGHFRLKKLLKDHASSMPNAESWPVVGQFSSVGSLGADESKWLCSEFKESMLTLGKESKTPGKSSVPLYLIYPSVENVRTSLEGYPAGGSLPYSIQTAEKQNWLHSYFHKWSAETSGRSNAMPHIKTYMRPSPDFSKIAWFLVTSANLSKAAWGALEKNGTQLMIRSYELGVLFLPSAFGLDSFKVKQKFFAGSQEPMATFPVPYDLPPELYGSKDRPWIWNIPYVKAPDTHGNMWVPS
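Tdp1 1 nM final; 15 min RT w/ cpd; substrate 15 nM, 5 min; beads 10 ug/ml, 10 min; AlphaScreen read. Neg ctrl: no enzyme.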
TGFb SMAD3 inh = qHTS for Inhibitors of TGF-b. 410,000 tested, 1.2% active. Potency, µM (titrated, usually from 46.1 µM), inactives show top-dose activity, negative = inhibition, usual class: inhibitors. AID 588855, 2011. HepG2 CAGA-GFP TGF-b/SMAD3 reporter, GFP fluorescence, 18 h; TGF-beta stimulated, 500 pg/mL final; also: potency is read from the fitted curve at half-maximal effect; % is scaled to controls: 0 for no effect and ±100 for the full control effect; nearly all actives have a fitted effect of over 65% in size
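HEPG2 CAGA-GFP reporter cells (1000/well, DMEM with 1% FBS) received compounds, then recombinant TGF-beta at 500 pg/mL final for 18 hours at 37 degrees C. Per-cell GFP summed per well was normalised to unstimulated and stimulated DMSO controls before curve fitting.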
TDP1 cell noCPT = qHTS for Inhibitors of human tyrosyl-DNA phosphodiesterase 1 (TDP1): qHTS in cells in absence of CPT | 420,000 tested, 15% active | DT40 Tdp1-/- hTDP1 cells, no CPT, ATP luminescence, 48 h | Potency, µM (doses to about 46.2 µM), for the others: at the highest dose activity change, negative = growth inhibition, most hits filed as inhibitors; also: potency is read from the fitted curve at half-maximal effect; % is scaled to controls: 0 for no effect and ±100 for the full control effect; nearly all actives have a fitted effect of over 55% in size
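Readout: luminescence from CellTiter-Glo after 30 min in the dark at RT. Cells: DT40 Tdp1-/- with stable hTDP1, 400/well. Exposure: compounds alone, ≥48 hr, 37 °C.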
The depositor's hits bear a star; i = inactive; ? = inconclusive; / = no result shown; [ ] = dose if it differs, or a comment. An excerpt weighted towards active compounds, which were near 19% of everything screened. Unless noted, calls follow the shape of the dose curve; as a rule, active = well fitted curve in the direction sought with a large enough effect; inconclusive = small, poorly fitted or top-dose-only effect, or another doubt; inactive = no such curve, though single readings can be large; an effect the other way counts as inactive or inconclusive.

SMILES	DT40 TDP1 CPT	IL1B secr inh	HepG2 tox	TDP1 inh	TGFb SMAD3 inh	TDP1 cell noCPT
Cn1nnc(NC(=S)NC(=O)c2cccc3ccccc23)n1	4%	12	-4%	5%	-18%	-23%
CCC(C(=O)NCCCN1CCN(CCCNC(=O)C(CC)c2ccccc2)CC1)c1ccccc1 (stereo not given)	-18%	-4	3%	/	5%	?
COc1cc(NC(=O)c2cc(OC)c(OC)c(OC)c2)ccc1NC(=O)c1cccs1	?	i	8%	4%	2%	?
CCN(CC(=O)NCc1cccs1)C(=O)c1cc(Br)ccc1O	?	-18	-12%	0%	4%	-30%
CC(C)c1nc2ccccc2n1CC(O)COC1CCCCC1 (stereo not given)	?	15	6%	5%	1%	16µM*
Cc1ccc(NC(=S)/C(=C(\[O-])c2ccc(F)cc2)[n+]2ccccc2)cc1	-3%	43	0%	5%	?	?
O=C(Nc1ccc2c(c1)OCO2)c1cc(C2CCCCN2C(=O)c2ccc3c(c2)CCO3)on1 (stereo not given)	26µM*	-13	-4%	/	-5%	26µM*
CCOC(=O)N1CCN(C(=O)c2ccccc2N(Cc2ccccc2)S(=O)(=O)c2ccccc2)CC1	21µM*	8	1%	/	9%	21µM*
O=C(Cn1ncc2c3ccccc3n(Cc3ccccc3)c2c1=O)Nc1ccccc1C(F)(F)F	?	/	-3%	5%	-21%	?
COc1ccccc1NS(=O)(=O)c1cc(NC(=O)C2CCC2)ccc1N1CCCCC1	?	1	0%	/	0%	?
CCOC(=O)c1ccc(NC(=O)Cn2nc(C)c3nn(-c4ccc(Cl)cc4)c(C)c3c2=O)cc1	-20%	/	-16%	5%	?	?
Clc1ccc(CN2C3=NCCCN3c3ccccc32)c(Cl)c1	?	-73*	-34%	/	0%	?
Cc1sc2nc(CSCC(=O)Nc3c(F)cccc3F)[nH]c(=O)c2c1C	12µM*	17	-24%	/	-12%	10µM*
O=C1OC(c2ccc(Br)cc2)=N/C1=C\c1ccco1	-22%	-10	3%	-5%	68%	-29%
Cc1ccc(NC(=O)Cn2c(O)c(N=NC(N)=S)c3ccccc32)cc1	?	6	-44%	/	?	?
O=C(/C=C/c1ccc[nH]1)c1ccccc1	26µM*	?	0%	3%	14%	?
N#C/C(=C\c1ccc(OCc2ccccc2)cc1)C(=O)Nc1nc2c(s1)CCN(Cc1ccccc1)C2	23µM*	22	0%	3%	26%	21µM*
Cc1ccc(NC(=O)C(c2ccccc2)c2ccccc2)nc1	21µM*	-8	-2%	/	-7%	?
COc1cccc(NC(=O)c2nc(S(C)(=O)=O)ncc2Cl)c1	1µM*	-101*	-96%	3%	16µM*	0.65µM*
Cc1sc2ncnc(N3CCN(S(=O)(=O)c4ccc(F)cc4)CC3)c2c1C	?	-57*	-29%	/	-4%	12µM*
COc1ccc(CNc2ccc3cc(S(=O)(=O)N4CCCCC4)ccc3n2)cc1	?	/	-20%	0%	-23%	18µM*
COc1ccc(CN2CCN(S(=O)(=O)c3ccc(NC(C)=O)cc3)CC2)c(OC)c1OC	16µM*	-4	-1%	-6%	?	?
O=C(C1CCCN(S(=O)(=O)c2cccc3nsnc23)C1)N1CCc2ccccc21 (stereo not given)	?	0	-33%	6%	?	23µM*
O=C(Nc1ccc(F)cc1)Nc1ccc(N2CCOCC2)c2nonc12	-16%	?	-17%	4%	-6%	?
CN1/C(=C/C(=S)NC(=O)C2(C)CC2(Cl)Cl)C(C)(C)c2ccccc21 (stereo not given)	?	-13	-5%	10%	-18%	23µM*
SMILES	DT40 TDP1 CPT	IL1B secr inh	HepG2 tox	TDP1 inh	TGFb SMAD3 inh	TDP1 cell noCPT
Cn1nnnc1SCC(=O)NCCc1ccc(Cl)cc1	0%	-17	16µM*	2%	-13%	-28%
CCCCn1cc(S(=O)(=O)c2cc(C)ccc2C)c(=O)c2cc(F)c(F)cc21	?	/	-1%	-1%	0%	?
Cc1cccc(CNC(=O)CCCN2C(=O)CCn3nc(-c4cn(C)c5ccccc45)cc32)c1	23µM*	/	-23%	5%	-29%	?
CN(CC(=O)Nc1ccc(F)c(F)c1F)C(=O)c1ccc2c(c1)NC(=O)CS2	?	47	20%	1%	6%	?
CCOC(=O)/C(N=Nc1sc(C(=O)OC)c(C)c1C(=O)OCC)=C(\O)CCl	?	12	9%	5%	-8%	15µM*
Cc1ccc(S(=O)(=O)c2nc(-c3ccccc3)oc2N2CCCCCC2)cc1	23µM*	/	-18%	/	-15%	21µM*
CCCC1c2ccc(C)n2CCN1C(=O)Nc1ccccc1Cl (stereo not given)	-28%	-21	-1%	3%[56.1 µM]	-3%	21µM*
O=C(CC(O)(c1ccccc1)c1ccccc1)Nc1ccccn1	15µM*	21	-12%	/	-11%	?
Cc1ccc(-n2ncc(C(=O)NC3CCCC3)c2C2CCN(C(=O)OC(C)(C)C)CC2)c(C)c1	?	/	-7%	6%	-19%	?
O=C(COc1ccc(C(F)(F)F)cc1[N+](=O)[O-])Nc1cccc(C(F)(F)F)c1	24%	-10	7%	3%	3%	-16%
CCCCCC(=O)O[C@H](CC(=O)O)C[N+](C)(C)C	8%	/	/	9%[56.1 µM]	/	-11%
CCOC(=O)c1ccccc1NC(=O)COC(=O)CCC1CCCC1	-6%	6	0%	50µM*	-45%	0%
